Measured values reported in PubChem BioAssay (NCI).
Compounds without any hit were thinned out: in the full panel of roughly 79,000, 15% have a hit. Calls of active or inactive are those of the source. Rule as the data show it: active = growth inhibition above about 70%; inactive = the rest.

Tests used:
[1] = NCI Yeast Anticancer Drug Screen. Data for the rad52 strain (AID 147);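 also: 0% = growth of vehicle-treated control cultures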; details: S. cerevisiae rad52 mutant growth inhibition, active compounds read high
Outline: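 Growth of repair-deficient yeast cells was compared between compound-treated and vehicle-treated cultures to give percent inhibition.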

[2] = NCI Yeast Anticancer Drug Screen. Data for the wt1 strain (AID 149);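 also: 0% = growth of vehicle-treated wt1 cultures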; details: S. cerevisiae wt1 strain (SPY 50644) growth inhibition, active compounds read high
Outline: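 Yeast wt1 strain exposed to compounds; growth inhibition measured relative to vehicle-treated controls.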

[3] = NCI Yeast Anticancer Drug Screen. Data for the rad50EPP+ strain (AID 151);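 also: 0% = growth of vehicle-treated control cultures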; details: S. cerevisiae rad50 mutant strain, active compounds read high
Outline: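 Measured: growth inhibition of rad50EPP+ yeast. Reference: vehicle-treated controls. Screen uses strains with defined genetic alterations in DNA damage repair or cell cycle control.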

[4] = NCI Yeast Anticancer Drug Screen. Data for the rad50 strain (AID 155);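 also: 0% = growth of vehicle-only cultures of the same strain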; details: S. cerevisiae rad50 strain growth inhibition, active compounds read high
Outline: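 Yeast carrying a defined DNA repair defect were exposed to test compounds, and growth was compared with vehicle-treated controls to give percent inhibition.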

[5] = NCI Yeast Anticancer Drug Screen. Data for the mec2-1 strain (AID 157); details: S. cerevisiae mec2-1 strain, active compounds read high
Outline: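 Compounds were applied to mec2-1 yeast cells. Their growth was then compared with that of vehicle-treated cultures to give growth inhibition.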

[6] = NCI Yeast Anticancer Drug Screen. Data for the rad14 strain (AID 159);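 also: 0% = growth of vehicle-treated control cultures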; details: S. cerevisiae rad14 strain growth inhibition, active compounds read high
Outline: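 Yeast cells carrying a defined DNA-repair defect were exposed to compounds, and growth inhibition was calculated relative to vehicle-treated control cultures.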

[7] = NCI Yeast Anticancer Drug Screen. Data for the sgs1 mgt1 strain (AID 161);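 also: 0% = growth of cultures given vehicle only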; details: S. cerevisiae sgs1 mgt1 strain, active compounds read high
Outline: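 Percent growth inhibition was derived by comparing compound-exposed mutant yeast with vehicle-exposed cultures. The strain carries alterations in DNA damage repair.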

[8] = NCI Yeast Anticancer Drug Screen. Data for the CLN2oe strain (AID 163);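 also: 0% = growth of vehicle-only control cultures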; details: S. cerevisiae CLN2oe strain, active compounds read high
Outline: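 Cells of an engineered yeast line with disturbed cell-cycle regulation are treated with compound. Inhibition of growth is then calculated relative to the vehicle-treated reference.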

[9] = NCI Yeast Anticancer Drug Screen. Data for the cln2 rad14 strain (AID 165);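 also: 0% = growth equal to vehicle treated cultures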; details: S. cerevisiae cln2 rad14 strain, active compounds read high
Outline: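 Strain: cln2 rad14 yeast, altered in cell cycle control and DNA damage repair. Read-out: growth inhibition vs vehicle.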

[10] = NCI Yeast Anticancer Drug Screen. Data for the bub3 strain (AID 167); details: S. cerevisiae bub3 mutant strain, active compounds read high
Outline: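 Compounds were applied to a genetically altered yeast strain carrying a cell-cycle control defect. Growth inhibition was scored against vehicle-treated controls.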

[11] = NCI Yeast Anticancer Drug Screen. Data for the wt2 strain (AID 169);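 also: 0% = growth of vehicle-treated yeast cultures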; details: S. cerevisiae wt2 strain growth inhibition, active compounds read high
Outline: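 Growth of compound-treated yeast is measured and expressed as inhibition relative to vehicle-only controls.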

[12] = NCI Yeast Anticancer Drug Screen. Data for the mlh1 strain (AID 171);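 also: 0% = growth of vehicle-treated control cultures of the same strain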; details: S. cerevisiae mlh1 strain growth inhibition, active compounds read high
Outline: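 Test agents were incubated with yeast bearing a defined DNA damage repair or cell cycle control alteration; values are growth inhibition normalised to vehicle-treated cultures.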

[13] = NCI Yeast Anticancer Drug Screen. Data for the sgs1 strain (AID 173);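 also: 0% = growth of vehicle-only control cultures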; details: S. cerevisiae sgs1 mutant, active compounds read high
Outline: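 Strain with an altered DNA repair or cell cycle pathway exposed to compound. Growth then measured. Value = inhibition versus vehicle control.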

[14] = NCI Yeast Anticancer Drug Screen. Data for the mlh1 rad18 strain (AID 175); details: S. cerevisiae mlh1 rad18 strain growth inhibition, active compounds read high
Outline: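 A repair-deficient yeast strain is exposed to test compound, and growth is scored relative to vehicle-treated controls.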

[15] = at 5.0 µM (retest, dose inferred, filed as 0.5)
[16] = at 50.0 µM (retest, dose inferred, filed as 5.0)

Measured: growth inhibition

OC1CCCC2CCC[N-]C12.OC1CCCC2CCC[N-]C12.[O]=[V][OH] (stereo not drawn)
inactive: [1]; at 1.2 µM 54% | [2]; at 1.2 µM -4% | [2]; at 3.7 µM 67% | [3]; at 1.2 µM 47% | [4]; at 1.2 µM 47% | [5]; at 1.2 µM 3% | [5]; [16] 66% | [6]; at 1.2 µM 8% | [7]; [15] 19% | [8]; at 1.2 µM -12% | [9]; [15] 46% | [10]; at 1.2 µM 10% | [11]; at 1.2 µM -17% | [11]; at 3.7 µM 68% | [12]; at 1.2 µM -25% | [12]; at 3.7 µM 50% | [13]; at 1.2 µM 17% | [13]; at 3.7 µM 69% | [14]; [16] 64%
active: [1]; at 3.7 µM 98% | [1]; at 11.0 µM 98% | [1]; at 33.0 µM 97% | [1]; at 100.0 µM 97% | [2]; at 11.0 µM 85% | [2]; at 33.0 µM 93% | [2]; at 100.0 µM 96% | [3]; at 3.7 µM 96% | [3]; at 11.0 µM 96% | [3]; at 33.0 µM 95% | [3]; at 100.0 µM 95% | [4]; at 3.7 µM 95% | [4]; [15] 99% | [4]; at 11.0 µM 95% | [4]; at 33.0 µM 95% | [4]; [16] 97% | [4]; at 50.0 µM 86.8% | [4]; at 100.0 µM 95% | [5]; at 3.7 µM 86% | [5]; [15] 99% | [5]; at 11.0 µM 98% | [5]; at 33.0 µM 98% | [5]; at 50.0 µM 90.1% | [5]; at 100.0 µM 96% | [6]; at 3.7 µM 89% | [6]; at 11.0 µM 98% | [6]; at 33.0 µM 97% | [6]; at 100.0 µM 97% | [7]; [16] 98% | [7]; at 50.0 µM 91.5% | [8]; at 3.7 µM 78% | [8]; at 11.0 µM 93% | [8]; at 33.0 µM 95% | [8]; at 100.0 µM 96% | [9]; [16] 97% | [9]; at 50.0 µM 79.8% | [10]; at 3.7 µM 89% | [10]; [15] 99% | [10]; at 11.0 µM 98% | [10]; at 33.0 µM 98% | [10]; [16] 95% | [10]; at 50.0 µM 90.8% | [10]; at 100.0 µM 97% | [11]; at 11.0 µM 92% | [11]; at 33.0 µM 93% | [11]; at 100.0 µM 96% | [12]; at 11.0 µM 79% | [12]; at 33.0 µM 88% | [12]; at 100.0 µM 95% | [13]; at 11.0 µM 83% | [13]; at 33.0 µM 89% | [13]; at 100.0 µM 94% | [14]; [15] 99% | [14]; at 50.0 µM 86.8%

N#Cc1cc(N(CCCl)CCCl)c([N+](=O)[O-])cc1[N+](=O)[O-]
inactive: [1]; at 1.2 µM 7% | [1]; at 3.7 µM 19% | [1]; at 11.0 µM 28% | [1]; at 33.0 µM 67% | [2]; at 1.2 µM -6% | [2]; at 3.7 µM 4% | [2]; at 11.0 µM -7% | [2]; at 33.0 µM 2% | [2]; at 100.0 µM 58% | [3]; at 1.2 µM 15% | [3]; at 3.7 µM 17% | [3]; at 11.0 µM 11% | [3]; at 33.0 µM 32% | [3]; at 100.0 µM 39% | [4]; at 1.2 µM -4% | [4]; at 3.7 µM -8% | [4]; [15] 5% | [4]; at 11.0 µM 10% | [4]; at 33.0 µM 40% | [4]; [16] 42% | [4]; at 100.0 µM 65% | [5]; at 1.2 µM 22% | [5]; at 3.7 µM 24% | [5]; [15] -43% | [5]; at 11.0 µM 23% | [5]; at 33.0 µM 28% | [5]; [16] 11%
active: [1]; at 100.0 µM 85% | [4]; at 50.0 µM 87.4% | [5]; at 50.0 µM 88.8%
